According to PubChem BioAssay (NCATS):
Results filed as inconclusive are left out. A call without a number means that no potency is given here. Activity calls are given as the source filed them. Calls come from the whole dose curve; as a rule, active = well fitted curve in the direction sought with a large enough effect; inconclusive = small, poorly fitted or top-dose-only effect, or another doubt; inactive = no such curve, though single readings can be large; an effect the other way counts as inactive or inconclusive.

Key:
[1] = target: Aldehyde dehydrogenase, mitochondrial (Homo sapiens) (UniProt P05091); assay: qHTS for Inhibitors of the Aldehyde Dehydrogenase Family (ALDH2) Primary screen (AID 2061308); details: ALDH2 enzyme inhibition qHTS, 1536-well; series mostly up to 56 µM; note: nearly all actives have a fitted effect of over 55% in size
[2] = target: Retinaldehyde dehydrogenase 3 (Homo sapiens) (UniProt P47895); assay: qHTS for Inhibitors of the Aldehyde Dehydrogenase Family (ALDH1A3) Primary screen (AID 2061315); details: ALDH inhibition qHTS; series mostly up to 56 µM

Row | SMILES | Potency [1] | Potency [2]
1 | CC(=O)Nc1sc2c(c1-c1ccc3c(c1)OCCO3)CCNC2 | inactive | inactive
2 | COc1cccc(C2=Nn3c(nnc3-c3ccccc3OC)SC2)c1 | inactive | inactive
3 | Cc1cc(NS(=O)(=O)CCNC(=O)Cc2ccc(Cl)c(Cl)c2)no1 | inactive | inactive
4 | COc1cc(Nc2nc(-c3ccncc3)nc3ccccc23)ccc1Cl | inactive | inactive
5 | Fc1ccc(CNc2nc(-c3ccccc3C(F)(F)F)nc3ccccc23)cc1 | inactive | inactive
6 | O=C1CCCC2=C1C(c1ncccc1C(F)(F)F)N=C(Nc1nc3ccccc3o1)N2 (stereo unspecified) | inactive | inactive
7 | CC(=O)O[C@@H]1C(=O)O[C@@H]2[C@H]1OC(=O)[C@@H]2OC(C)=O | inactive | inactive
8 | N#CN1CCC(NS(=O)(=O)c2ccc(C(F)(F)F)cc2)C1 (stereo unspecified) | inactive | inactive
9 | O=C(Nc1cncnc1)c1cccs1 | inactive | inactive
10 | C=C1C[C@]23C[C@@]1(O)CC[C@H]2[C@@]12C=C[C@H](O)[C@@](C)(C(=O)O1)[C@H]2[C@@H]3C(=O)O | inactive | inactive
11 | CC1=C(C(=O)Nc2nnc(-c3ccccc3)s2)C(c2nn(C)cc2Cl)N=C(Nc2nc3ccccc3o2)N1 (stereo unspecified) | inactive | inactive
12 | CN(C)CC(=O)NC1CCCc2c1cnn2-c1ccc(F)cc1F (stereo unspecified) | inactive | inactive
13 | CCCCCCCCn1cc(CN(CC)CC)c2cc(-c3cnc(N)nc3)ccc21 | inactive | inactive
14 | c1nc(N2CCC(N3CCCC3)CC2)c2cc(-c3ccc4c(c3)OCO4)ccc2n1 | inactive | inactive
15 | O=C(NCCc1ccccc1)C1CCN(c2nc(-c3ccc(Br)cc3)cs2)CC1 | inactive | inactive
16 | CCOc1ccc(C(=O)Nc2ccc(-c3nn[nH]n3)cc2)cc1[N+](=O)[O-] | inactive | inactive
17 | O=P(c1ccccc1)(c1ccccc1)c1cnc2ccccn12 | inactive | inactive
18 | COc1ccc(CC(=O)Nc2ccc(S(=O)(=O)Nc3cc(C)on3)cc2)cc1C | inactive | inactive
19 | CC(=O)O[C@@H]1c2c3c(cc(O)c2C(=O)O[C@@H]1C)O[C@@]1(C)[C@@H](O)C[C@H]2C(C)(C)C(=O)C=C[C@]2(C)[C@@H]1C3 | inactive | inactive

Row | SMILES | Potency [1] | Potency [2]
20 | CS(=O)(=O)c1ccc(C(=O)OCC(=O)N2CCC(Cc3ccccc3)CC2)cc1[N+](=O)[O-] | inactive | inactive
21 | Cc1ccc(OCCCn2c(CCNC(=O)C3CCCCC3)nc3ccccc32)cc1 | inactive | inactive
22 | CCN(CC)CCCC(C)n1c(-c2ccccc2)nc2c(NC3CCCCC3)nc(C)nc21 (stereo unspecified) | inactive | inactive
23 | CCCCCN1CCC(C(=O)Nc2ccc([S+](=O)([O-])Nc3nccs3)cc2)CC1 | inactive | inactive
24 | C[C@H](N)C(=O)Nc1ccc(Cl)cc1C(=O)c1ccc[nH]1 | inactive | inactive
25 | C=C(C(=O)O)[C@@H]1CC[C@@]2(C)CC[C@H](O)[C@@]2(C(C)=O)C1 | inactive | inactive
26 | Cc1ccc(S(=O)(=O)Nc2ccncc2C(=O)Nc2nc(-c3ccccc3)cs2)cc1 | inactive | inactive
27 | Cc1ccc(Cl)cc1NS(=O)(=O)c1cc2c(cc1Cl)CCC(=O)N2 | inactive | inactive
28 | Cc1cc(N[S+](=O)([O-])c2ccc(NC(=O)Cn3c(=O)oc4ccc(Cl)cc43)cc2)no1 | inactive | inactive
29 | Cc1ccc(CNc2ccc(N3CCN(C(=O)OC(C)(C)C)CC3=O)cc2)cc1 | inactive | inactive
30 | O=C(CCc1ccccc1)Nc1ncnc2c1C(c1ccccc1)c1c(ccc3ccccc13)O2 (stereo unspecified) | inactive | inactive
31 | COc1ccc(CN(Cc2ccccc2)C(=O)c2ccccc2)cc1COc1ccc(NC(C)=O)cc1 | inactive | inactive
32 | Cc1cc(N[S+](=O)([O-])c2cc3c(cc2Cl)CCC(=O)N3)ccc1Br | inactive | inactive
33 | COc1ccc(-c2nnc3n2N=C(c2c(OC)cccc2OC)CS3)c(OC)c1 | inactive | inactive
34 | COc1cccc(S(=O)(=O)Nc2cnccc2C(=O)Nc2nc(-c3ccccc3)cs2)c1 | inactive | inactive
35 | COc1cc(O)c(C(CC(=O)N2CC(C)CC(C)C2)c2ccc(O)cc2)c(OC)c1 (stereo unspecified) | inactive | inactive
36 | Cc1ccc(NS(=O)(=O)c2cc3c(cc2C)OCC(=O)N3)cc1C | inactive | inactive
37 | Cc1cc(C)nc(NC(=S)N2CCN(c3ccc([N+](=O)[O-])cc3Cl)CC2)c1 | inactive | inactive
38 | COc1cc(O)c(C(CC(=O)N2CCCCC2)c2ccc3c(c2)OCO3)c(OC)c1 (stereo unspecified) | inactive | inactive
